# PNC inhibitor = blocks assembly of the perinucleolar compartment; activity change (PNC), negative = inhibition, % at 10 µM; PC3M PTB-GFP, PNC prevalence imaging, 16 h; hits give low values; 3.1% of 140,000 active;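 active = readout at or below -70, meaning at least 70% loss of cells showing the perinucleolar compartment, a nuclear body marking cancer cells; inconclusive = readout between -30 and a set limit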
#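 PC3M cells stably expressing PTB-GFP, 750–1000 cells/well, treated 16 h at 37 °C with compound (23 nl of library stock), in duplicate. After paraformaldehyde fixation and Hoechst stain, imaged at 20x; PNC prevalence scored by image analysis.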
# HPGD inh = HPGD (human) dehydrogenase inhibition. AID 894. purified HPGD, NADH fluorescence kinetic, PGE2 substrate. Potency, µM, hits mostly inhibitors. 4.3% of 150,000 active
#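 NADH formation kinetics: reaction with 30 uM PGE2 and 1 mM NAD+ (final), 20 nM enzyme, Tris-HCl pH 8 with Tween 20, after 15 min compound preincubation at room temperature. Fluorescence change, last versus first of five reads.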
# Lamin A splicing = LMNA splicing modulation | HeLa LMNA splicing GFP/RFP minigene ratio, 48 h | Potency, µM (top dose mostly 46.1 µM), usual class: inhibitors | 0.01% of 200,000 active | AID 1487; active = well fitted inhibition curve with a large enough effect in the signal ratio, with a control signal flat, not every such curve was filed as active; inconclusive = small, poorly fitted or top-dose-only effect, or effect the other way, or a change in a side signal; the % refers to the signal ratio
#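 S3 HeLa cells stably expressing lamin A-EGFP splicing minigene plus DsRed2, 600 cells/well, 48 h compound exposure at 37C. Laser-scanning cytometry; analysed as GFP (500-530 nm)/RFP (575-640 nm) total intensity ratio; 0.5% DMSO vehicle.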
# ALDH1A1 inh = blocks purified human ALDH1A1 activity. Potency, µM (doses to about 75.3 µM), most hits filed as inhibitors. 7.3% of 220,000 active. P00352. AID 1030. Purified ALDH1A1, NADH fluorescence, propionaldehyde substrate
# Target sequence (P00352 whole entry, looked up): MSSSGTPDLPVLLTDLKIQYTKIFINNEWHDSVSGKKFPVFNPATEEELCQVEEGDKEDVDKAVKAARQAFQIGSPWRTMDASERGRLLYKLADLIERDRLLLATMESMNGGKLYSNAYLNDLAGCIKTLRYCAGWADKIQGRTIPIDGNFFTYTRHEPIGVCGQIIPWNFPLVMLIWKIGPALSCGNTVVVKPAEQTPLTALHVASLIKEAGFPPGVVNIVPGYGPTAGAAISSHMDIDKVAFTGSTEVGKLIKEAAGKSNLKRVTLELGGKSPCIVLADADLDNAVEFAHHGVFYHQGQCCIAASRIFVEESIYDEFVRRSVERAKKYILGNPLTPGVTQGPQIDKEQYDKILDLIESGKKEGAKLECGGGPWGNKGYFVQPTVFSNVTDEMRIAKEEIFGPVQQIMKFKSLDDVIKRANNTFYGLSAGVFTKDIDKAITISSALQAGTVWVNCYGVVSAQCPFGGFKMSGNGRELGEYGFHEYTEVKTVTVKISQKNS
# KinaseGlo FLuc = counter-screen: inhibitors of Kinase-Glo firefly luciferase; Kinase-Glo luciferase, ATP luminescence, 8 min; Potency, µM (doses to about 38.3 µM), hits mostly inhibitors; 0.28% of 200,000 active; AID 1379; active = well fitted inhibition curve with a large enough effect; inconclusive = small, poorly fitted or top-dose-only effect; also: nearly all actives have a fitted effect of over 60% in size
#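 Compounds were added to a substrate mix at pH 7.2 (50 mM imidazole, 10 uM ATP, within the enzyme's linear range), followed by Kinase-Glo detection reagent; luminescence was measured after 8 minutes at ambient temperature.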
# Hits are given with their value; – = inactive; ? = inconclusive; · = no result shown; ! = not active in a repeat; [ ] = dose if it differs, or a comment. This is a sample that favours compounds with a hit; in the whole collection about 10% have one here. Unless noted, calls follow the shape of the dose curve; as a rule, active = well fitted inhibition curve with a large enough effect (not every such curve was filed as active); inconclusive = small, poorly fitted or top-dose-only effect, or another doubt; inactive = no such curve, though single readings can be large or run the other way.
SMILES,PNC inhibitor,HPGD inh,Lamin A splicing,ALDH1A1 inh,KinaseGlo FLuc
C=CCN(CC=C)C(=S)NC(=O)c1ccc(OC)cc1,·,·,?,15µM,–
O=C1NC(=S)S/C1=C\c1coc2ccccc2c1=O,·,·,·,8.9µM,–
COc1ccc(Cc2nnc(NC(=O)c3cccc([N+](=O)[O-])c3)s2)cc1,–,–,?,–,–
CCOC(=O)C1CCCN(C(=O)c2cnn3c(C(F)F)cc(-c4ccc(C)cc4)nc23)C1 (centres undefined),-106.5,?,–,?,–
Cc1ccc(N(CC(=O)NCCSCc2ccco2)S(=O)(=O)c2ccc(F)cc2)cc1,·,·,?,20µM,–
Cc1ccc(O)c(-c2cc(C(F)(F)F)[nH]n2)c1,–,14µM,–,–,–
Cc1cc(C)c(NC(=O)c2cc(S(=O)(=O)N3CCC4(CC3)OCCO4)ccc2F)c(C)c1,·,·,–,·,·
Cc1cc(=O)n(CC(=O)NCCC(C)C)c2c1c(C)nn2C,·,·,–,·,·
COc1ccc(C(=O)Nn2c(SCC(=O)c3ccc(Cl)cc3)nc3ccccc3c2=O)cc1,–,–,–,?,–
CCNc1ncc2nc(-c3cc(F)cc(F)c3)c(=O)n(C[C@H]3CCCO3)c2n1,·,·,–,?,·
CN(C)CCN1C(=O)CC[C@]2(C)C1=CC[C@@H]1[C@@H]2CC[C@]2(C)[C@H]1CC[C@]2(C)O,·,–,·,–[13.5 µM],–[7.66 µM]
Cc1ccc(NC(=O)c2c(C)oc3nc(C)nc(N4CCCC4)c23)c(C)c1,·,·,–,·,·
Cc1cccc2cc(C(c3nnnn3CC3CCCO3)N3CCCc4ccccc43)c(=O)[nH]c12 (centres undefined),–,–,–,1.12µM,–
Cc1cccnc1NC(=O)c1ccccc1NC(=O)C(C)(C)C,–,–,–,–,–
CCN(CC)S(=O)(=O)c1ccc(N2CCN(S(=O)(=O)c3ccc4c(c3)OCCO4)CC2)nc1,-91,–,?,–,–
COc1ccc(S(=O)(=O)Nc2cc(C)ccc2OC)cc1C,–,–,–,–,–
CN1C(=O)c2ccc(C(=O)NCc3ccccc3)cc2C1=O,-92,–,–,?,–
COc1cc(/C=C2\SC(=S)NC2=O)ccc1OS(=O)(=O)c1ccccc1,?,8.9µM,?,6.3µM,–
Cc1ccc(C(C#N)N2CCOCC2)cc1 (centres undefined),–,–,–,–,–
Clc1ccc(CSc2nnc([C@@H]3CCCN3)o2)cc1Cl,–,–,–,–,–
O=C(/C=C/c1ccc(Cl)cc1)N(Cc1ccccc1)C1CCS(=O)(=O)C1 (centres undefined),–,–,–,13µM,–
CCCn1c2ccccc2c2nnc(SCC(=O)Nc3cc(C)on3)nc21,–,–,–,?,–
C[C@@H](C(=O)NCCF)[C@H]1C[C@]1(C)[C@H](NC(=O)OCc1ccccc1)c1ccccc1,·,–,·,?,–
CCNC(=S)N1CCN(c2ccc([N+](=O)[O-])cc2)CC1,–,–,–,3.2µM,–
CCOc1ccc(NC(=O)/C=C/c2ccccc2)c([N+](=O)[O-])c1,–,–,–,–,–
SMILES,PNC inhibitor,HPGD inh,Lamin A splicing,ALDH1A1 inh,KinaseGlo FLuc
S=c1[nH]nc(-c2ccc3ccccc3n2)n1-c1ccc(Cl)cc1,–,10µM,–,?,–
CN(C1CCCCC1)S(=O)(=O)c1ccc(NC(=S)NC(=O)c2cccs2)cc1,–,–,?,22µM,–
Cc1ccc(N2C(=O)CN(Cc3sccc3C)C2=S)cc1C,–,3.16µM,?,?,–
O=C(c1ccncc1)N1CCC2(CCCN(c3ccccn3)C2)CC1,·,?,·,?,–
C[C@@H](C(=O)NCCc1c[nH]c2ccccc12)[C@H]1C[C@]1(C)[C@H](NC(=O)OCc1ccccc1)c1ccccc1,–,–,?,10µM,–
CCn1c(SCC(=O)NC2CCCCC2)nnc1-c1cc2cccc(OC)c2o1,–,20µM,–,?,–
Cc1ccc(Sc2nnc(Cc3ccccc3)c3ccccc23)cc1,–,–,?,28µM,–
CCC(C)NC(=O)/C=C1\Sc2ccccc2NC1=O (centres undefined),–,?,–,?,–
CCCC(=O)OCC(=O)NCc1ccc(Cl)cc1,·,·,?,–,–
N#Cc1c(SCC(=O)N2CCCCC2)nsc1SCC(=O)N1CCCCC1,–,12.6µM,–,17.8µM,–
O=C(O)c1ccc(CSc2nc3ccccc3o2)cc1,–,28.2µM,–,–,–
COc1cc(OC)c(NC(=O)CCc2ccccc2)cc1Cl,–,16µM,–,–,–
c1cc2c(cc1Nc1nc(-c3ccc4c(c3)OCO4)cs1)OCCO2,?,–,–,18µM,–
O=C(CCN1CCN(c2ccccc2F)CC1)Nc1ccccc1F,?,–,–,–,–
CCCC(=O)NC(=S)Nc1cccc(NC(=O)c2ccccc2)c1,·,·,·,?,–
CCOC(=O)CC1COCCN1Cc1cn(C)nc1-c1ccccc1F (centres undefined),·,·,·,10µM,–
CCCCNC(=O)Cc1ccc(C)cc1,–,?,–,–,–
Cn1nnnc1SCC(=O)Nc1ccccc1-c1ccccc1,–,–,–,12.6µM,–
C/C(CCN1CCc2nc(-c3ccccc3)c(-c3ccccc3)cc2C1)=N\O[C@@H](C)CN1CCCc2nc(C)c(C)cc21,·,·,·,–[13.5 µM],·
O=C(NCc1ccccc1)c1cccc(NS(=O)(=O)c2cccc3cccnc23)c1,–,–,–,0.501µM,–
COC1C[C@@H](O[C@@H]2C(C)C(=O)OC(C)C(C)[C@H](OC(C)=O)C(C)C(=O)[C@@]3(CO3)CC(C)C(OC3OC(C)CC(N(C)C)[C@H]3OC(C)=O)C2C)OC(C)[C@@H]1OC(C)=O (some centres undefined),·,–,·,–,–
CC(C)(C)c1ccc(C(=O)Nc2ccccc2C(=O)OCc2cc(=O)n3ccsc3n2)cc1,·,·,–,·,·
CCOc1ccc(NC(=O)NC(=O)N(C(C)C)S(C)(=O)=O)cc1,·,·,–,–,–
O=C(c1cnn(C(=O)c2ccccc2)c1)c1ccccc1O,?,–,–,2.24µM,–
COc1ccc(C(=O)N2CCC3(CCCN(CC(C)C)C3)CC2)cc1,·,–,·,–,–
COc1ccc(C2C(C(C)=O)=C(Nc3ccccc3)CC(C)(O)C2C(C)=O)cc1OC (centres undefined),-119,–,–,?,–

# Assay outcomes: PubChem, National Center for Advancing Translational Sciences (NCATS)
